The results in this text go back to PubChem BioAssay AID651710 (Broad Institute, 2012).

“And” between values parts separate entries of the source, which are not always exact repeats. Identical values can stand only once. Among all 360,000 compounds or so, about 1,600 (0.44%) were called active.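 Rule for the calls: active = every replicate showing at least 50% inhibition; inconclusive = mean inhibition at least 50% but not in every replicate; inactive = the rest.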 The entries come from a sample that favours actives as a whole. More than one record can exist for a structure, and the calls need not agree.

For this experiment, the target named is DNA repair protein RAD52 homolog (Homo sapiens) (UniProt P43351). The experiment can be described thus: blockers of RAD52 strand annealing activity – biochemical, FRET, single point, set 2, primary screen (AID 651710). As to conditions: recombinant RAD52 DNA annealing, FRET fluorescence; at 18.7 µM; stronger effect = higher value.
Sequence of DNA repair protein RAD52 homolog (Homo sapiens) (P43351 whole entry, looked up): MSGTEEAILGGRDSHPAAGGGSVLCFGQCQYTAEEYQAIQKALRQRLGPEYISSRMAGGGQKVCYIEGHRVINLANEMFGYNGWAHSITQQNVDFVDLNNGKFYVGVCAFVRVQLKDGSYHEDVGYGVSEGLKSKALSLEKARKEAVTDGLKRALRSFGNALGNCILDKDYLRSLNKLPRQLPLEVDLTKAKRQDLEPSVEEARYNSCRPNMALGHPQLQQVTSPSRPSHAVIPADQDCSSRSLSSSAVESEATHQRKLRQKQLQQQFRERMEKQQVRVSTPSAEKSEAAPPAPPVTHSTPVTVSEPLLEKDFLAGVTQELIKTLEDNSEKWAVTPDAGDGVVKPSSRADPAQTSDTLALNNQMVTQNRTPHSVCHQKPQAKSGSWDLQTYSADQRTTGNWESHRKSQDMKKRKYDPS
With `C[C@H](CO)N1C[C@H](C)[C@@H](CN(C)Cc2ccncc2)OCCCC[C@H](C)Oc2ccc(NS(=O)(=O)c3ccc(Cl)cc3)cc2C1=O`, the inhibition (usually the change of the read-out against control, counted positive when it falls) is -15.9% (inactive).
As for `Cc1cc(C)c2nc3nc(C)cc(C)c3c(N)c2c1`, the figure is 91% (active); as for `C[C@@H]1CCCCO[C@H](CN(C)S(=O)(=O)c2cccs2)[C@H](C)CN([C@@H](C)CO)C(=O)c2cc(NS(=O)(=O)c3cccs3)ccc2O1`, -2.6% (inactive); as for `Cc1ccccc1S(=O)(=O)NCC[C@@H]1CC[C@@H](NS(=O)(=O)c2ccccc2C)[C@@H](CO)O1`, -0.528% (inactive).
As to `N#Cc1ccc(-c2ccc(C3[C@H]4CNC[C@@H]3N4S(=O)(=O)c3ccccc3F)cc2)cc1` (some centres undefined), the inhibition is 28.8% (inactive).
With `CCC1CCCCN1CCCNC(=O)c1cc2c(Cl)nc3ccccc3c2s1` (centres undefined) the figure was 64.2% (active); with `CCN(C[C@@H]1[C@H](c2ccccc2)[C@@H](CO)N1CC1CC1)C(=O)c1ccccn1`, -2.51% (inactive); with `COCC(=O)N(C)C[C@@H]1Oc2ncc(C#Cc3ccccc3OC)cc2C(=O)N([C@@H](C)CO)C[C@H]1C`, 0.963% (inactive).
With `CO[C@@H]1CN(C)C(=O)c2ccc(NC(C)=O)cc2OC[C@@H](C)N(Cc2ccc(-c3ccccn3)cc2)C[C@H]1C` the figure was 20.8% (inactive).
Consider `COc1cccc(NC(=O)Nc2ccc3c(c2)OC[C@@H](C)NC[C@@H](C)[C@H](OC)CN(C)C3=O)c1`, for which the inhibition was 84.4% (active).
As for `Cc1ccc2c(c1)C1CN(C)CCC1N2S(=O)(=O)c1ccc(Oc2ccc([N+](=O)[O-])cc2)cc1` (centres undefined), the figure is 57.3% (active); as for `CCC1Oc2ccccc2N(CC(=O)NCCCN2CCN(CC)CC2)C1=O` (centres undefined), -5.96% (inactive).
With `CCCn1c2ccccc2c2cnn(CC(=O)NCCCN3CCCCC3CC)c(=O)c21` (centres undefined) the figure was 6.95% (inactive); with `C[C@@H]1CCCCO[C@@H](CN(C)S(=O)(=O)c2ccc(F)cc2)[C@@H](C)CN([C@@H](C)CO)C(=O)c2cc(NS(=O)(=O)c3cccs3)ccc2O1`, -29.4% (inactive).
As to `C[C@@H]1CCCCO[C@H](CN(C)Cc2ccccc2)[C@H](C)CN([C@@H](C)CO)C(=O)c2cc(NS(=O)(=O)c3ccccc3)ccc2O1`, the inhibition was 7.51% (inactive).
With `Cc1ccc(-c2ccc3c(c2)O[C@@H](CN(C)C(=O)CC2CC2)[C@@H](C)CN([C@@H](C)CO)S3(=O)=O)cc1` the figure was 18.4% (inactive); with `C[C@H]1CN([C@@H](C)CO)C(=O)Cc2cc(NC(=O)CCCN(C)C)ccc2O[C@@H]1CN(C)Cc1ccc(-c2ccccc2)cc1`, 48.7% (inactive).
With `CCN(CC)CCOc1ccc2c(c1)C(=NNC(=O)c1ccccn1)c1cc(OCCN(CC)CC)ccc1-2` the figure was 108% (active); with `OC[C@@H]1[C@H](c2ccc(C#Cc3ccccc3)cc2)[C@@H]2CN(Cc3cncnc3)CCCCN12`, -7.81% (inactive); with `C[C@H](O)C#Cc1ccc([C@@H]2[C@H](CO)N3CCCCN(CC4CC4)C[C@@H]23)cc1`, 8.98% (inactive).
With `COc1cccc(NC(=O)Nc2ccc3c(c2)C(=O)N(C)C[C@@H](OC)[C@H](C)CN(CC2CC2)[C@H](C)CO3)c1` the figure was 58.2% (active).
As for `Clc1ccc2nc(-c3ccccc3)nc(C(Cl)Cl)c2c1`, the inhibition is -10.7% (inactive).
As for `Cc1ccc(S(=O)(=O)N2C[C@H](O)COC[C@@H]3O[C@@H](CC(=O)NCC4CCCCC4)CC[C@H]32)cc1`, the figure is 37.6% (inactive); as for `O=C(c1ccccc1)N1CCN(c2cc(-c3ccccc3)nc3cc(-c4cccc(Cl)c4)nn23)CC1`, -9.17% (inactive); as for `NCCCNC(=S)NCCCN(Cc1ccc(Cl)cc1)c1ccc(Br)cn1`, 95% (active).
With `COc1cccc(CNc2nc(NCc3ccccc3OC)nc3ccsc23)c1` the figure was -11.5% (inactive).
Consider `CO[C@H]1CN(C)C(=O)c2ccc(NC(=O)c3cnccn3)cc2OC[C@H](C)N(C)C[C@@H]1C`, for which the inhibition was 2.76% (inactive).
As for `CC(=O)N(C)C[C@@H]1Oc2cc(-c3ccncc3)ccc2S(=O)(=O)N([C@@H](C)CO)C[C@H]1C`, the figure is 3.3% (inactive); as for `COc1ccc(NC(=O)Nc2ccc3c(c2)[C@@H]2C[C@H](CC(=O)N4CCCCC4)O[C@H](CO)[C@@H]2O3)cc1`, -6.62% (inactive); as for `CCCNC(=O)N1[C@@H]2CNC[C@H]1C2c1ccc(-c2ccccc2)cc1` (some centres undefined), -12.3% (inactive) and 2.3% (inactive).
For `Cn1cnc(S(=O)(=O)N2CCCCN3[C@H](CO)[C@@H](c4ccc(-c5ccc(F)cc5)cc4)[C@@H]3C2)c1`, the inhibition was -27.5% (inactive).
As for `C[C@@H]1CN([C@@H](C)CO)C(=O)c2cc(NC(=O)Nc3ccccc3)ccc2O[C@@H]1CN(C)Cc1ccccc1`, the figure is 8.18% (inactive); as for `C[C@@H]1CN([C@H](C)CO)C(=O)c2cccc(NC(=O)C3CCOCC3)c2O[C@H]1CN(C)S(=O)(=O)c1ccc(Cl)cc1`, -3.65% (inactive).
With `COc1ccccc1C(=O)N1O[C@]23C=C[C@]14C[C@@H](O)CC[C@]4(C)C2CC[C@]1(C)[C@@H]([C@H](C)/C=C/[C@H](C)C(C)C)CC[C@H]13` (some centres undefined) the figure was -15.6% (inactive); with `Cc1ccc(-c2ccc3c(c2)O[C@H](CN(C)C(=O)Nc2ccc(C(F)(F)F)cc2)[C@@H](C)CN([C@H](C)CO)S3(=O)=O)cc1`, -8.45% (inactive).
With `C=Cn1cc[n+](CC(=O)c2ccc(OC)c(OC)c2)c1` the figure was 98% (active); with `COc1ccc(NC(=O)N(C)C[C@H]2Oc3ccc(NS(=O)(=O)c4ccc(F)cc4)cc3C(=O)N([C@@H](C)CO)C[C@@H]2C)cc1`, 15.8% (inactive).
As to `C[C@@H]1CN([C@@H](C)CO)C(=O)CCCn2nncc2CO[C@H]1CN(C)C(=O)Nc1ccc(C(F)(F)F)cc1`, the inhibition was -10.9% (inactive) and -1.52% (inactive).
Regarding `O=C(C[C@H]1CC[C@H](NC(=O)c2ccc(F)cc2)[C@@H](CO)O1)NCCc1ccncc1`, the inhibition was 2.72% (inactive).
Take `CO[C@H]1CN(C)C(=O)c2cc(NC(=O)Nc3ccccc3)ccc2OC[C@@H](C)N(C(=O)Nc2c(C)noc2C)C[C@@H]1C`: the inhibition is 8.84% (inactive).
Take `CCCN(C)C[C@@H]1OCCCC[C@@H](C)Oc2ccc(NC(=O)Nc3ccc(C(F)(F)F)cc3)cc2C(=O)N([C@H](C)CO)C[C@H]1C`: the inhibition was 61.7% (active).
On to `C[C@@H]1CN([C@@H](C)CO)C(=O)c2cc(NS(=O)(=O)c3cn(C)cn3)ccc2O[C@@H](C)CCCCO[C@H]1CN(C)S(=O)(=O)c1cccs1`, for which the inhibition was 99.3% (active).
As for `CC(=O)c1cccc(-c2cnc3c(NC=O)cc(-c4cccc(C(=O)N(C)C)c4)cn23)c1`, the figure is -0.741% (inactive); as for `CCCNC(=O)C[C@@H]1CC[C@@H]2[C@H](COc3ccc(NC(=O)C4CCOCC4)cc3C(=O)N2C)O1`, 8.28% (inactive).
With `CO[C@H]1CN(C)C(=O)c2cc(NC(=O)Nc3ccccc3F)ccc2OC[C@H](C)N(C)C[C@H]1C` the figure was 4.64% (inactive).
As for `CCN(CC)CCC(c1ccc2c(c1)OCO2)c1c(OC)cc(OC)c2c(-c3ccccc3)cc(=O)oc12` (centres undefined), the figure is 54.9% (active); as for `O=C(C[C@H]1CC[C@H]2[C@@H](COC[C@H](O)CN2Cc2nccs2)O1)NCc1ccc(Oc2ccccc2)cc1`, 9.32% (inactive); as for `COc1ccc(CN(C)C[C@H]2OCCCC[C@H](C)Oc3ccc(NC(=O)c4ccccc4)cc3C(=O)N([C@@H](C)CO)C[C@@H]2C)cc1`, 28.1% (inactive).
Consider `COCC#Cc1ccc2c(c1)O[C@@H](CN(C)C(=O)Nc1ccccc1F)[C@H](C)CN([C@H](C)CO)S2(=O)=O`, for which the inhibition is 11.1% (inactive).
With `CN(C)C(CNC(=O)c1ccc(OCc2cn3ccccc3n2)cc1)c1ccco1` (centres undefined) the figure was -13.9% (inactive); with `C[C@H](NC(=O)C[C@@H]1C=C[C@H](NC(=O)CN2CCOCC2)[C@H](CO)O1)c1ccccc1`, 3.29% (inactive).
As for `Cc1c(CCOC(=O)CC23CC4CC(CC(C)(C4)C2)C3)sc[n+]1Cc1ccc([N+](=O)[O-])cc1`, the figure is 57.8% (active).
With `C[C@H](CO)N1C[C@H](C)[C@@H](CN(C)Cc2ccc(Cl)c(Cl)c2)Oc2ccc(NC(=O)Cn3cnnn3)cc2CC1=O` the figure was 5.4% (inactive); with `COc1ccccc1S(=O)(=O)N(C)C[C@H]1Oc2cc(C#CCC3CCCC3)ccc2S(=O)(=O)N([C@@H](C)CO)C[C@H]1C`, 9.21% (inactive); with `CN(C)CC(=O)N1[C@@H](C#N)[C@@H](c2ccccc2-c2ccccc2F)[C@@H]1CO`, -4.36% (inactive).
Consider `C[C@H](CO)N1C[C@H](C)[C@H](CN(C)S(=O)(=O)c2cn(C)cn2)Oc2c(NC(=O)c3ccc(-c4nccs4)cc3)cccc2C1=O`, for which the inhibition is 7.43% (inactive).
With `CCS(=O)(=O)N1CCC2(CC1)CN[C@H](CO)c1c2c2ccc(OC)cc2n1C` the figure was 5.49% (inactive); with `CC(=O)Nc1cc(-c2ccc(N3CCN(C)CC3)cc2)cn2c(-c3cccc(C(=O)N(C)C)c3)cnc12`, 79.7% (active); with `COc1ccc(NC(=O)N(C)C[C@@H]2Oc3ccc(NC(=O)CCC(F)(F)F)cc3C(=O)N([C@@H](C)CO)C[C@H]2C)cc1`, -4.28% (inactive).
As for `CCCC(=O)Nc1ccc2c(c1)C(=O)N(C)C[C@H](OC)[C@@H](C)CN[C@H](C)CO2`, the figure is -5.47% (inactive).
As for `CC(=O)Nc1cc(-c2ccc(N3CCN(C)CC3)cc2)cn2c(-c3ccc(F)cc3)cnc12`, the figure is 18% (inactive); as for `C[C@H](CO)N1C[C@H](C)[C@@H](CN(C)Cc2ccc(-c3ccccc3)cc2)Oc2ccc(NC(=O)CCC(F)(F)F)cc2CC1=O`, 23.2% (inactive).
Consider `C[C@H]1CN([C@@H](C)CO)C(=O)CCCn2nncc2CO[C@@H]1CN(C)C(=O)Nc1ccc(N2CCN(C)CC2)cc1`, for which the inhibition is 60.1% (active) and 24.7% (inactive).
`COc1ccc(NC(=O)Nc2ccc3c(c2)OC[C@@H](C)NC[C@@H](C)[C@H](OC)CN(C)C3=O)cc1`: the inhibition was -1.22% (inactive).
As to `COc1ccc(NC(=O)C2Cc3c(-c4cccc(NC(C)=O)c4)ccnc3O2)cc1OC` (centres undefined), the inhibition is -0.756% (inactive).
As for `C[C@H](CO)N1C[C@H](C)[C@H](CN(C)C(=O)Nc2ccc3c(c2)OCO3)Oc2ccc(NC(=O)Nc3ccccc3)cc2CC1=O`, the figure is -4.77% (inactive); as for `CCCNC(=O)C[C@H]1C[C@H]2c3cc(NC(=O)NC4CCCCC4)ccc3O[C@H]2[C@H](CO)O1`, 3.19% (inactive); as for `C[C@H]1CN([C@@H](C)CO)C(=O)c2cccc(NS(=O)(=O)c3cn(C)cn3)c2O[C@H]1CN(C)C(=O)Nc1ccc2c(c1)OCO2`, -13.3% (inactive).
With `COCC(=O)NC[C@@H]1[C@@H](c2ccc(C3=CCCC3)cc2)[C@@H](CO)N1C(C)=O` the figure was 2.17% (inactive); with `COc1ccc2c3c(n(C)c2c1)[C@H](CO)N(S(=O)(=O)c1ccc(C)cc1)CC31CCN(C(=O)c2ccccn2)CC1`, 21.8% (inactive).
As to `Cc1noc(C)c1S(=O)(=O)Nc1cccc2c1O[C@@H](CN(C)S(=O)(=O)c1cn(C)cn1)[C@@H](C)CN([C@H](C)CO)C2=O`, the inhibition was -26.9% (inactive).
As for `CN1CCC[C@@H]1CCO[C@](C)(c1ccccc1)c1ccc(Cl)cc1`, the figure is 27.4% (inactive); as for `Cc1ccc(C(=O)N/C(=C/c2ccc(-c3cccc([N+](=O)[O-])c3)o2)C(=O)NCCCN(C)C)cc1`, 65.9% (active).
With `Cc1c(CCO)sc[n+]1CC(=O)OC12CC3CC(CC(C3)C1)C2` the figure was 9.07% (inactive); with `COc1cccc2sc3cc(NCC[C@@H]4CCCN4C)ccc3c(=O)c12`, -48.1% (inactive); with `CC(C)NC(=O)N(C)C[C@H]1OCCCC[C@@H](C)Oc2ccc(NC(=O)C3CCCCC3)cc2C(=O)N([C@H](C)CO)C[C@H]1C`, -14% (inactive).
As for `Cc1oc2c(c1C(=O)N1CCOCC1)C(=O)c1ccccc1C2=O`, the figure is -120% (inactive).
For `COc1ccc(-c2ccc3c(c2)[C@@H]2[C@@H](CCN2C(=O)NC2CCCC2)[C@@H](CO)N3C)cc1`, the inhibition is -19% (inactive).
With `Clc1ccccc1Nc1nc(NCc2cccs2)nc2ccsc12` the figure was -19.9% (inactive).
